In the antibiotic and cytotoxicity screens of Wong et al. (2023) one finds cytotoxicity call data, which are given here for 65 compounds.

Screen size: about 39,000 compounds; about 3,300 (8.5%) were called active. The list comes from a sample in which actives are over-represented; it also holds similar structures and randomly drawn compounds.

For this test, the system named is HepG2. Kind of test: cytotoxicity call (relative viability < 0.9). Conditions: 10 µM.
In the case of `COC(=O)C1=C(C)NC(C)=C(C(=O)OCC(C)C)[C@@H]1c1ccccc1[N+](=O)[O-]`, the cytotoxicity call is “inactive”.
For `C[C@@H]1CN([C@H](C)CO)C(=O)c2cccc(NC(=O)Nc3ccc(C(F)(F)F)cc3)c2O[C@H]1CN(C)Cc1ccccc1` the value was “inactive”; for `COc1cc(C)ccc1S(=O)(=O)N1[C@@H]2CC[C@@H](C2)[C@H]1c1nc2cccc(OCc3ccc(F)cc3)c2[nH]1`, “inactive”.
Consider `CNC(=O)c1c(O)c2ccccc2[nH]c1=O`, for which the cytotoxicity call is “inactive”.
Regarding `CC(C)c1c(O)ccc2c1CCC1C(C)(C)C(=O)CCC21C` (configuration not stated), the cytotoxicity call was “inactive”.
For `C[C@@H]1CN([C@@H](C)CO)C(=O)c2cccc(NC(=O)C3CCOCC3)c2O[C@H]1CN(C)S(=O)(=O)c1cn(C)cn1`, the cytotoxicity call is “inactive”.
As for `C[C@H](O)C#Cc1ccc2c(c1)O[C@@H](CN(C)C(=O)C1CCCCC1)[C@@H](C)CN([C@@H](C)CO)S2(=O)=O`, the cytotoxicity call was “inactive”.
Take `C[C@H](CO)N1C[C@H](C)[C@H](CN(C)Cc2ccc(C(=O)O)cc2)Oc2ccc(NS(=O)(=O)c3cn(C)cn3)cc2CC1=O`: the cytotoxicity call is “inactive”.
For `C[C@@H]1CN([C@@H](C)CO)C(=O)c2cc(NC(=O)C3CC3)ccc2O[C@H]1CN(C)Cc1ccc(-c2ccccc2)cc1` the value was “inactive”; for `C=CCC[C@H](Cc1ccc(F)cc1)C(=O)OC[C@@H]1CCCN1C(=O)[C@H](CC=C)CC(=O)N(CCO)Cc1ccccc1`, “inactive”.
For `C[C@@H]1CN([C@@H](C)CO)C(=O)c2cccc(NC(=O)c3ccc(-c4nccs4)cc3)c2O[C@H]1CN(C)C(=O)Nc1ccc(F)cc1` the value was “inactive”; for `C[C@@H]1CN([C@@H](C)CO)S(=O)(=O)c2ccc(C#CC3CC3)cc2O[C@H]1CN(C)C(=O)Cc1ccncc1`, “inactive”; for `C[C@H]1CCCCO[C@H](CN(C)Cc2ccc(C(F)(F)F)cc2)[C@@H](C)CN([C@@H](C)CO)C(=O)c2cc(NS(=O)(=O)c3ccccc3)ccc2O1`, “inactive”.
On to `O[C@@H]1[C@@H](O)[C@H](Nc2ccccc2)OC[C@H]1O`, for which the cytotoxicity call is “inactive”.
In the case of `Cc1ccc(S(=O)(=O)N2C[C@@H](O)COC[C@@H]3O[C@@H](CC(=O)N[C@@H]4CCN(Cc5ccccc5)C4)CC[C@H]32)cc1`, the cytotoxicity call is “inactive”.
For the compound `Cc1noc(C)c1NC(=O)Nc1ccc2c(c1)C(=O)N([C@@H](C)CO)C[C@@H](C)[C@H](CN(C)C(=O)c1ccccc1)OCCCC[C@@H](C)O2`, the cytotoxicity call was “inactive”.
For `O=C(C[C@H]1CC[C@H]2[C@@H](COC[C@@H](O)CN2C(=O)c2cccnc2)O1)NCC1CC1` the value was “inactive”; for `COc1ccc(S(=O)(=O)N(C)C[C@@H]2Oc3cc(-c4ccccc4OC)ccc3S(=O)(=O)N([C@H](C)CO)C[C@@H]2C)cc1`, “active”.
Take `[N-]=[N+]=NCCOCCNC(=O)CCCOc1ccc(CS(=O)c2nnc(-c3ccc(F)cc3)o2)nc1` (configuration not stated): the cytotoxicity call was “active”.
Consider `COc1ccc(S(=O)(=O)N(C)C[C@@H]2Oc3ccc(NS(=O)(=O)c4ccc(F)cc4)cc3CC(=O)N([C@@H](C)CO)C[C@@H]2C)cc1`, for which the cytotoxicity call was “inactive”.
For the compound `C[C@@H]1CN([C@@H](C)CO)C(=O)c2cc(NC(=O)Cc3ccccc3)ccc2O[C@@H](C)CCCCO[C@@H]1CN(C)Cc1ccccc1`, the cytotoxicity call was “inactive”.
For `Cc1ccc(S(=O)(=O)N(C)C[C@H]2Oc3cc(C#Cc4ccncc4)ccc3S(=O)(=O)N([C@@H](C)CO)C[C@H]2C)cc1` the value was “active”.
Regarding `COCCNCc1ccc(-c2cc3nccc(Oc4ccc(NC(=O)C5(C(=O)Nc6ccc(F)cc6)CC5)cc4F)c3s2)nc1`, the cytotoxicity call was “active”.
For `Cl.Cl.N=C(N)N` the value was “inactive”.
Take `C[C@@H]1CN([C@H](C)CO)S(=O)(=O)c2ccc(-c3ccc(F)cc3)cc2O[C@@H]1CN(C)C(=O)C1CCOCC1`: the cytotoxicity call is “inactive”.
`C[C@@H]1CN([C@H](C)CO)C(=O)c2cc(Br)cnc2O[C@H]1CN(C)C(=O)Nc1ccc2c(c1)OCO2`: the cytotoxicity call was “inactive”.
For `Cc1ccc(S(=O)(=O)Nc2ccc3c(c2)C(=O)N([C@@H](C)CO)C[C@H](C)[C@@H](CN(C)Cc2ccc4c(c2)OCO4)OCCCC[C@H](C)O3)cc1` the value was “inactive”.
As for `C[C@@H]1CN([C@@H](C)CO)C(=O)c2cc(NC(=O)NC3CCCCC3)ccc2O[C@@H](C)CCCCO[C@@H]1CN(C)S(=O)(=O)c1cccs1`, the cytotoxicity call was “inactive”.
For `NC(CO)C(=O)O` (configuration not stated) the value was “active”; for `O=C(C[C@H]1CC[C@H]2[C@@H](COC[C@@H](O)CN2C(=O)c2ccc3c(c2)OCO3)O1)NC1Cc2ccccc2C1`, “inactive”; for `C[C@H](CO)N1C[C@H](C)[C@@H](CN(C)Cc2ccc(Cl)c(Cl)c2)Oc2ccc(NC(=O)Cc3cn(C)c4ccccc34)cc2CC1=O`, “inactive”.
For `COc1ccc2cc1/C=C\NC(=O)[C@H](Cc1ccccc1)NC(=O)[C@@H]1[C@H](CCN1C(=O)[C@@H](NC(=O)[C@@H](C)N(C)C)C(C)C)O2` the value was “inactive”; for `COCC(=O)N1CC(=O)N2[C@H](C1)[C@@H](c1ccc(C#Cc3cccnc3)cc1)[C@@H]2CO`, “inactive”; for `Cn1c(=O)c(C(=O)NCCO)c(O)c2ccccc21`, “inactive”.
On to `Cc1ccccc1[C@@H](c1ncccc1C)N(C)C(=O)C1CCN(CCOc2ccc(Cl)cc2Cl)CC1`, for which the cytotoxicity call was “inactive”.
Regarding `C[C@@H]1CCCCO[C@@H](CN(C)C(=O)Nc2ccccc2)[C@@H](C)CN([C@H](C)CO)C(=O)c2cc(NC(=O)Nc3ccc(C(F)(F)F)cc3)ccc2O1`, the cytotoxicity call is “active”.
For `COc1ccc(CN(C)C[C@@H]2OCCCC[C@H](C)Oc3ccc(NC(=O)Nc4cccc5ccccc45)cc3C(=O)N([C@@H](C)CO)C[C@H]2C)cc1` the value was “active”; for `Cc1ccc(S(=O)(=O)Nc2ccc3c(c2)C(=O)N([C@H](C)CO)C[C@@H](C)[C@@H](CN(C)C(=O)Nc2ccccc2)OCCCC[C@H](C)O3)cc1`, “inactive”; for `CN(CCN)C1CCCCC1`, “inactive”.
With `C[C@H]1CN([C@@H](C)CO)C(=O)c2cc(NC(=O)Nc3ccc(F)cc3)ccc2O[C@@H]1CN(C)Cc1ccc(Oc2ccccc2)cc1`, the cytotoxicity call was “active”.
For `C[C@H]1CN([C@@H](C)CO)C(=O)c2cccc(NS(=O)(=O)c3ccccc3)c2O[C@H]1CN(C)S(=O)(=O)c1ccc(F)cc1` the value was “inactive”; for `COc1ccc(NC(=O)N2CCCCN3[C@H](CN(C)C(C)=O)[C@H](c4ccc(C#Cc5ccccc5)cc4)[C@@H]3C2)cc1`, “active”; for `C[C@@H]1CCCCO[C@H](CN(C)C(=O)CCCN(C)C)[C@@H](C)CN([C@@H](C)CO)C(=O)c2cc(N(C)C)ccc2O1`, “inactive”.
Regarding `C[C@@H]1CN([C@H](C)CO)C(=O)c2cc(NC(=O)Nc3ccc(F)cc3)ccc2O[C@@H]1CN(C)Cc1ccc(C(F)(F)F)cc1`, the cytotoxicity call was “inactive”.
With `CNC1C(OC2OC(CO)C(N)C(O)C2O)OC2CC(N)C(OC3C(N)CC(N)C(O)C3O)OC2C1O.O=S(=O)(O)O` (configuration not stated), the cytotoxicity call is “inactive”.
Regarding `C[C@H](CO)N1C[C@H](C)[C@H](CN(C)C(=O)C2CCOCC2)Oc2cc(-c3ccc(F)cc3)ccc2S1(=O)=O`, the cytotoxicity call was “inactive”.
For `COCC(=O)Nc1ccc2c(c1)C(=O)N(C)C[C@H](OC)[C@H](C)CN(C(=O)Cc1cccnc1)[C@@H](C)CO2`, the cytotoxicity call was “inactive”.
For `COc1ccccc1C#Cc1cnc2c(c1)C(=O)N([C@H](C)CO)C[C@@H](C)[C@H](CN(C)C(=O)CC1CC1)O2` the value was “inactive”.
For `COc1ccc(NC(=O)Nc2ccc3c(c2)C(=O)N([C@@H](C)CO)C[C@@H](C)[C@@H](CN(C)S(=O)(=O)c2ccc(OC)cc2)OCCCC[C@H](C)O3)cc1`, the cytotoxicity call is “inactive”.
`COCCOC(=O)N1C(=O)[C@@]2(c3ccccc31)[C@H](C(=O)N1CCCCCCC1)[C@H]1C(=O)O[C@H](c3ccccc3)[C@H](c3ccccc3)N1[C@@H]2c1ccccc1OCCO`: the cytotoxicity call was “inactive”.
`C[C@H](CO)N1C[C@H](C)[C@@H](CN(C)Cc2ccc3c(c2)OCO3)Oc2c(NC(=O)C3CCOCC3)cccc2C1=O`: the cytotoxicity call is “inactive”.
`C[C@@H]1CN([C@@H](C)CO)C(=O)Cc2cc(NC(=O)CCC(F)(F)F)ccc2O[C@@H]1CN(C)Cc1ccc(Oc2ccccc2)cc1`: the cytotoxicity call was “active”.
In the case of `O=C(C[C@@H]1CC[C@@H]2[C@H](COC[C@H](O)CN2C(=O)c2ccccn2)O1)NC1CCC1`, the cytotoxicity call is “inactive”.
For `COc1ccc(S(=O)(=O)Nc2cccc3c2O[C@H](CN(C)C(=O)NC(C)C)[C@@H](C)CN([C@H](C)CO)C3=O)cc1` the value was “inactive”.
Consider `C[C@@H]1CCCCO[C@@H](CN(C)C(=O)c2ccccc2)[C@@H](C)CN([C@@H](C)CO)C(=O)c2cc(NC(=O)NC3CCCCC3)ccc2O1`, for which the cytotoxicity call was “inactive”.
For `COc1cc2c(NC3CCN(C(C)C)CC3)nc(N3CCC(F)(F)CC3)nc2cc1OCCCN1CCCC1` the value was “active”; for `COc1ccc2c3c([nH]c2c1)[C@@H](CO)N(Cc1ccc(cc1)Cl)C[C@]13CCN(CC1)Cc1ccccc1`, “active”; for `COc1ccc(CN(C)C[C@H]2OCCCC[C@H](C)Oc3ccc(NC(=O)Nc4cccc5ccccc45)cc3C(=O)N([C@H](C)CO)C[C@H]2C)cc1`, “inactive”.
For `COc1ccc([C@H]([C@H](Cc2ccccc2)OC(C)=O)N(CC#C[C@@H](O[Si](c2ccccc2)(c2ccccc2)C(C)(C)C)c2ccccc2)[C@@H](Cc2ccccc2)C(OC)OC)cc1` the value was “inactive”; for `Cc1cccc(-n2cc(CN)cn2)c1`, “inactive”; for `COCCOC(=O)N1C(=O)[C@@]2(c3cc(C#CCC(C(=O)OC)C(=O)OC)ccc31)[C@H](C(=O)NC[C@H](O)c1ccccc1)[C@H]1C(=O)O[C@H](c3ccccc3)[C@H](c3ccccc3)N1[C@@H]2c1ccc(OCCO)cc1`, “inactive”.
Take `COc1ccc(S(=O)(=O)N(C)C[C@H]2Oc3ccc(NS(=O)(=O)c4ccc(C)cc4)cc3C(=O)N([C@H](C)CO)C[C@H]2C)cc1`: the cytotoxicity call was “inactive”.
Turning to `C[C@@H]1CN([C@H](C)CO)C(=O)Cc2cc(NS(=O)(=O)c3cccs3)ccc2O[C@H]1CN(C)Cc1ccc(Oc2ccccc2)cc1`, the cytotoxicity call is “active”.
For `C[C@H]1CN([C@@H](C)CO)C(=O)c2cccc(NC(=O)C3CC3)c2O[C@H]1CN(C)Cc1ccc(Oc2ccccc2)cc1` the value was “inactive”; for `C[C@@H]1CN([C@H](C)CO)C(=O)Cc2cc(NC(=O)C3CC3)ccc2O[C@H]1CN(C)C(=O)Nc1ccccc1`, “inactive”.
